# Measured values published in PubChem BioAssay (Tox21).
# A number with no mark means an inactive call. Records with an inconclusive call do not appear. Where a call stands in place of a potency, no number is given. Active and inactive are the calls of the source. Unless noted, calls come from the whole dose curve; as a rule, active = well fitted curve in the direction sought with a large enough effect in the repeat runs; inconclusive = weak or mixed curves; inactive = no such curve, though single readings can be large; an effect the other way counts as inactive or inconclusive.
# What was measured:
# [1] = qHTS assay for small molecule agonists of the p53 signaling pathway (AID 651631; calls by dose curve; note: nearly all actives have a fitted effect of over 15% in size; note: potency is the fitted concentration of half-maximal effect)
# Procedure, shortened: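 p53RE-bla HCT-116 cells; compounds 16 h, 37 °C; LiveBLAzer B/G FRET substrate 2 h RT; fluorescence intensity read-out, qHTS format.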
# [2] = qHTS assay for small molecules that induce genotoxicity in human embryonic kidney cells expressing luciferase-tagged ATAD5 (AID 651632); note: nearly all actives have a fitted effect of over 15% in size
# Procedure, shortened: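 Reporter cells (HEK293T) express luciferase-tagged ATAD5, a protein that accumulates after DNA damage. Treat 16 hr at 37C/5% CO2, add Amplite, wait 30 min at RT, and read luminescence.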
# [3] = qHTS assay for small molecules that induce genotoxicity in human embryonic kidney cells expressing luciferase-tagged ATAD5 - cell viability (AID 651634; calls by dose curve; note: nearly all actives have a fitted effect of over 25% in size)
# Procedure, shortened: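 Seeding of 2,000 HEK293T ATAD5-luciferase cells per well preceded pin-tool compound transfer. Plates sat 15.5 hr at 37C under 5% CO2, then fluorescence was read after 30 min with CellTiter-Fluor.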
# [4] = qHTS assay to test for compound auto fluorescence at 590 nm (red) in HepG2 cells (AID 720674)
# Procedure, shortened: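 HepG2 cells, 2,000 per well in MEM with 10% FBS, attached overnight at 37 C, then got 23 nL compound or DMSO. After 1 hr at 37 C, 5% CO2, red fluorescence was read at 540/590 nm against Rose Bengal sodium as reference.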
# [5] = qHTS assay to test for compound auto fluorescence at 535 nm (green) in HepG2 cells (AID 720675)
# [6] = qHTS assay to test for compound auto fluorescence at 460 nm (blue) in HEK293 cells (AID 720678)
# Procedure, shortened: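 Cells were seeded and left to adhere for 4-5 hr at 37C. Compounds were then pin-transferred. After an overnight incubation at 37C under 5% CO2, intrinsic fluorescence at 405/460 nm was measured and referenced to triamterene.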
# [7] = qHTS assay to test for compound auto fluorescence at 590 nm (red) in HEK293 cells (AID 720679)
# Procedure, shortened: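 Each well held 2,000 HEK293 cells in medium containing 10% dialyzed FBS. Following 4-5 hr attachment at 37C, 23 nL test compound or DMSO was added; plates sat overnight, and red fluorescence (540/590nm) was recorded.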
# [8] = qHTS assay to test for compound auto fluorescence at 535 nm (green) in HEK293 cells (AID 720680)
# [9] = qHTS assay to test for compound auto fluorescence at 460 nm (blue) in HEK293 cell free culture (AID 720681)
# Procedure, shortened: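 Compounds were added to cell-free DMEM with 10% FBS and fluorescence read directly. The blue channel used 405 nm excitation and 460 nm emission, with triamterene as the reference fluorophore.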
# [10] = qHTS assay to test for compound auto fluorescence at 590 nm (red) in HEK293 cell free culture (AID 720683)
# Procedure, shortened: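 Cell-free wells of DMEM with 10% FBS received compound, and intrinsic fluorescence was read at excitation/emission 540/590 nm. Values expressed as equivalence to Rose Bengal sodium.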
# [11] = qHTS assay to test for compound auto fluorescence at 590 nm (red) in HepG2 cell free culture (AID 720684)
# Procedure, shortened: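 Compounds are added to culture medium (MEM, 10% FBS) lacking cells, then fluorescence is read at excitation 540 nm, emission 590 nm, with Rose Bengal sodium as the equivalency standard.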
# [12] = qHTS assay to test for compound auto fluorescence at 535 nm (green) in HepG2 cell free culture (AID 720686)
# [13] = qHTS assay to test for compound auto fluorescence at 460 nm (blue) in HepG2 cells (AID 720687)
# Procedure, shortened: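 HepG2 cells in MEM with 10% FBS, attached overnight at 37 C, were exposed to compound or DMSO for 1 hr at 37 C, 5% CO2. Blue fluorescence was read at 405/460 nm, with triamterene as reference fluorophore.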
# [14] = molecular target: Glucocorticoid receptor (Homo sapiens) (UniProt P04150); experiment: qHTS assay to identify small molecule agonists of the glucocorticoid receptor (GR) signaling pathway (AID 720691; active = well fitted activation curve with a large enough effect in the signal ratio in the repeat runs, not every such curve was filed as active; the % refers to the signal ratio)
# Procedure, shortened: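 Reporter read-out: fluorescence intensity following 2 h room-temperature LiveBLAzer B/G FRET substrate loading. Prior step: GR-bla HeLa cells held 4 h, then treated 18 h at 37 C.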
# [15] = molecular target: Glucocorticoid receptor (Homo sapiens) (UniProt P04150); experiment: qHTS assay to identify small molecule antagonists of the glucocorticoid receptor (GR) signaling pathway (AID 720692; active = well fitted inhibition curve with a large enough effect in the signal ratio in the repeat runs, not every such curve was filed as active; the % refers to the signal ratio)
# Procedure, shortened: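 Dexamethasone (5 nM final) stimulated a stably integrated GRE-beta-lactamase reporter in HeLa cells during 18 h co-incubation with compounds; signal was quantified as fluorescence intensity of B/G FRET substrate after 2 h.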
# [16] = qHTS assay for small molecule disruptors of the mitochondrial membrane potential - cell viability (AID 720634; calls by dose curve;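 note: human HepG2 liver cancer cells; series mostly up to about 83 µM; nearly all actives have a fitted effect of over 20% in size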)
# Procedure, shortened: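 Measuring cytotoxicity alongside mitochondrial potential, the screen quantified ATP by luminescence in HepG2 cells after 1 hr compound incubation and a 30 min room-temperature CellTiter-Glo step.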
# [17] = qHTS assay to test for compound auto fluorescence at 535 nm (green) in HEK293 cell free culture (AID 720682)
# Procedure, shortened: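 Cell-free medium (DMEM, 10% FBS) receives compound or DMSO by pintool. Plate read directly at Ex 485/Em 535 nm. Signal converted to fluorescein equivalency.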
# [18] = qHTS assay to test for compound auto fluorescence at 460 nm (blue) in HepG2 cell free culture (AID 720685)
# Procedure, shortened: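 Compound (23 nL) or DMSO pinned into cell-free MEM with 10% FBS; blue fluorescence read at 405/460 nm excitation/emission, expressed as auto-fluorescence equivalency to triamterene.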
# [19] = qHTS assay for small molecule disruptors of the mitochondrial membrane potential (AID 720635); note: potency is the fitted concentration of half-maximal effect
# Procedure, shortened: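 HepG2 cells exposed to compound 1 hr at 37C, then Mito-MPS dye 30 min. Ratio read of aggregate (540/590 nm) versus monomer (490/535 nm) fluorescence.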
# [20] = qHTS assay for small molecule agonists of the p53 signaling pathway - cell viability (AID 651633; calls by dose curve;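 note: p53RE-bla HCT reporter cells with a stable beta-lactamase p53 reporter; series mostly up to about 83 µM; nearly all actives have a fitted effect of over 30% in size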)
# Procedure, shortened: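 p53RE-bla cells were treated with compound for 16 hours at 37 C. Cytotoxicity was then measured as CellTiter-Glo luminescence after 30 min at room temperature.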
# Glucocorticoid receptor (Homo sapiens), sequence (P04150 whole entry, looked up): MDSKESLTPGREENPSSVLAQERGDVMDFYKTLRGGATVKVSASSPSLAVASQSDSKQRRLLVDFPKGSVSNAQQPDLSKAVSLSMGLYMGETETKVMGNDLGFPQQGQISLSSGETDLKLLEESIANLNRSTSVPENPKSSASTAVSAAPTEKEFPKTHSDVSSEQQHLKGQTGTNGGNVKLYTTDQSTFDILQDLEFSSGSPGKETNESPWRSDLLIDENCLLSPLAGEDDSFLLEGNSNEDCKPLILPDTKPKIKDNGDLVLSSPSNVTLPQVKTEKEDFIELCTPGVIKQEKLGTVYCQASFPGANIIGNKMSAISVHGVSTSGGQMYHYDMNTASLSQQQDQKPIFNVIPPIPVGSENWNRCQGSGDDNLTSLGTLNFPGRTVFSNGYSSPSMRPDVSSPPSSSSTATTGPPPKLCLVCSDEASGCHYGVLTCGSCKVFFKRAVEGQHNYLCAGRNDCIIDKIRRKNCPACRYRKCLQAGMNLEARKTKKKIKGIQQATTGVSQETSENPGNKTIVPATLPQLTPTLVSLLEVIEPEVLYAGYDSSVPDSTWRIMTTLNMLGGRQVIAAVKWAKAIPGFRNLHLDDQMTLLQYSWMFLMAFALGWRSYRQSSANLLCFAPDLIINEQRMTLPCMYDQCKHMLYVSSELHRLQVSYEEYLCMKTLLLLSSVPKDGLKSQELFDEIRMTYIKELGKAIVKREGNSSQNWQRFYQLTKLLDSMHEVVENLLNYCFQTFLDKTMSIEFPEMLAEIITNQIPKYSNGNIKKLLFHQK
smiles,measurement,setting,value
CCCCCCCCCCCCCCC1CO1 (centres undefined),Potency,[1],inactive
same,Potency,[2],inactive
same,Potency,[3],inactive
same,outcome,[4],inactive
same,outcome,[5],inactive
same,Potency,[6],inactive
same,outcome,[7],inactive
same,outcome,[8],inactive
same,Potency,[9],inactive
same,outcome,[10],inactive
same,outcome,[11],inactive
same,outcome,[12],inactive
same,Potency,[13],inactive
same,Potency,[14],inactive
same,Potency,[15],inactive
CCCCOc1cc(C(=O)OCCN(CC)CC)ccc1N,Potency,[1],inactive
same,Potency,[2],inactive
same,Potency,[3],inactive
same,Potency,[16],inactive
same,"fluorescence, relative to Rose Bengal",[4],-0.373% [at 18.6 µM]
same,"fluorescence, % of fluorescein control",[5],-0.0083% [at 18.6 µM]
same,"fluorescence, % of triamterene",[6],0.0068% [at 18.6 µM]
same,"fluorescence, % of fluorescent control",[7],0.112% [at 18.6 µM]
same,"fluorescence, % of fluorescein",[8],0.0482% [at 18.6 µM]
same,activity change,[17],-0.0782% [at 18.6 µM]
same,"fluorescence, % of fluorescent control",[10],-0.0563% [at 18.6 µM]
same,"fluorescence, % of Rose Bengal",[11],0.59% [at 18.6 µM]
same,"fluorescence, % of fluorescent control",[18],0.0523% [at 18.6 µM]
same,"fluorescence, % of fluorescein control",[12],0.0068% [at 18.6 µM]
same,"fluorescence, % of fluorescent control",[13],-0.135% [at 18.6 µM]
same,Potency,[14],inactive
same,Potency,[15],inactive
CC[C@]12CCCN3CCc4c(n(c5ccccc45)C(=O)C1)[C@@H]32,Potency,[1],2.54 µM (active)
same,Potency,[2],inactive
same,Potency,[3],inactive
same,Potency,[16],inactive
same,Potency,[19],inactive
same,"fluorescence, relative to Rose Bengal",[4],-0.674% [at 18.6 µM]
same,"fluorescence, % of fluorescein control",[5],0.0406% [at 18.6 µM]
same,"fluorescence, % of triamterene",[6],0.0203% [at 18.6 µM]
same,"fluorescence, % of fluorescent control",[7],0.0084% [at 18.6 µM]
same,"fluorescence, % of fluorescein",[8],0.0475% [at 18.6 µM]
same,activity change,[17],0.026% [at 18.6 µM]
same,"fluorescence, % of fluorescent control",[10],-0.702% [at 18.6 µM]
same,"fluorescence, % of Rose Bengal",[11],0.0021% [at 18.6 µM]
same,"fluorescence, % of fluorescent control",[18],0.043% [at 18.6 µM]
same,"fluorescence, % of fluorescent control",[13],-0.0508% [at 18.6 µM]
NCc1ccccc1,Potency,[1],inactive
same,Potency,[2],inactive
same,Potency,[3],inactive
same,Potency,[16],inactive
same,Potency,[19],inactive
same,outcome,[4],inactive
same,outcome,[5],inactive
same,Potency,[6],inactive
same,outcome,[7],inactive
same,outcome,[8],inactive
same,Potency,[9],inactive
same,outcome,[10],inactive
same,outcome,[11],inactive
same,Potency,[18],inactive
same,outcome,[12],inactive
same,Potency,[13],inactive
same,Potency,[14],inactive
same,Potency,[15],inactive
O=C(O)/C=C/c1cnc[nH]1,Potency,[1],inactive
same,Potency,[20],inactive
same,Potency,[3],inactive
same,Potency,[16],inactive
same,Potency,[19],inactive
same,outcome,[4],inactive
same,outcome,[5],inactive
same,Potency,[6],inactive
same,outcome,[7],inactive
same,outcome,[8],inactive
same,outcome,[17],inactive
same,outcome,[10],inactive
same,outcome,[11],inactive
same,Potency,[18],inactive
same,Potency,[13],inactive
same,Potency,[14],inactive
same,Potency,[15],inactive
CC(=O)OC/C=C/c1ccccc1,Potency,[1],inactive
same,Potency,[2],inactive
same,Potency,[3],inactive
same,Potency,[16],inactive
same,Potency,[19],inactive
same,outcome,[4],inactive
same,Potency,[6],inactive
same,outcome,[7],inactive
same,outcome,[8],inactive
same,Potency,[9],inactive
same,outcome,[17],inactive
same,outcome,[10],inactive
same,outcome,[11],inactive
same,Potency,[18],inactive
same,outcome,[12],inactive
same,Potency,[13],inactive
same,Potency,[14],inactive
same,Potency,[15],inactive
CC1(C)[C@H]2CC[C@]1(C)[C@H](O)C2,Potency,[1],inactive
same,Potency,[2],inactive
same,Potency,[3],inactive
same,Potency,[16],inactive
same,Potency,[19],inactive
same,outcome,[4],inactive
same,outcome,[5],inactive
same,Potency,[6],inactive
same,outcome,[7],inactive
same,outcome,[8],inactive
same,Potency,[9],inactive
same,outcome,[17],inactive
same,outcome,[10],inactive
same,outcome,[11],inactive
same,Potency,[18],inactive
same,outcome,[12],inactive
same,Potency,[13],inactive
same,Potency,[14],inactive
same,Potency,[15],inactive
CCCC[C@H]1CN(CC2CCOCC2)C(=O)OC12CCN(C1(C)CCN(C(=O)c3c(C)ncnc3C)CC1)CC2,Potency,[1],inactive
same,Potency,[2],inactive
same,Potency,[3],inactive
same,Potency,[16],inactive
same,Potency,[19],inactive
same,outcome,[4],inactive
same,Potency,[6],inactive
same,outcome,[7],inactive
same,outcome,[8],inactive
same,Potency,[9],inactive
same,outcome,[17],inactive
same,outcome,[10],inactive
same,outcome,[11],inactive
same,Potency,[18],inactive
same,outcome,[12],inactive
same,Potency,[13],inactive
CNS(=O)(=O)Cc1ccc2[nH]cc(CCN(C)C)c2c1,Potency,[1],inactive
same,Potency,[2],inactive
same,Potency,[3],inactive
same,Potency,[16],inactive
same,Potency,[19],29.8 µM (active)
same,outcome,[4],inactive
same,outcome,[5],inactive
same,Potency,[6],inactive
same,outcome,[7],inactive
same,Potency,[9],inactive
same,outcome,[17],inactive
same,outcome,[10],inactive
same,outcome,[11],inactive
same,Potency,[18],inactive
same,outcome,[12],inactive
same,Potency,[14],inactive
CN(C)CCCOc1nn(Cc2ccccc2)c2ccccc12,Potency,[1],inactive
same,Potency,[20],inactive
same,Potency,[3],inactive
same,Potency,[16],inactive
same,"fluorescence, relative to Rose Bengal",[4],-0.438% [at 18.6 µM]
same,"fluorescence, % of fluorescein control",[5],-0.0147% [at 18.6 µM]
same,"fluorescence, % of triamterene",[6],-0.0099% [at 18.6 µM]
same,"fluorescence, % of fluorescent control",[7],0.312% [at 18.6 µM]
same,"fluorescence, % of fluorescein",[8],0.0226% [at 18.6 µM]
same,"fluorescence, % of fluorescent control",[9],-0.101% [at 18.6 µM]
same,activity change,[17],-0.0035% [at 18.6 µM]
same,"fluorescence, % of fluorescent control",[10],0.117% [at 18.6 µM]
same,"fluorescence, % of Rose Bengal",[11],-0.0465% [at 18.6 µM]
same,"fluorescence, % of fluorescent control",[18],-0.0147% [at 18.6 µM]
same,"fluorescence, % of fluorescein control",[12],0.0194% [at 18.6 µM]
same,"fluorescence, % of fluorescent control",[13],-0.0064% [at 18.6 µM]
same,Potency,[14],inactive
same,Potency,[15],inactive
